MCF10A rereplic: A quantitative high throughput screen for small molecules that induce DNA re-replication in MCF 10a normal breast cells | Potency, µM (highest dose often 46.1 µM), without a hit: top-dose activity, positive = re-replication, hits mostly activators | AID 624296, 2012 | 350,000 tested, 2.9% active | MCF 10A DNA re-replication, Hoechst nuclear intensity, 48 h; note: % of control where 0% means no effect; nearly all actives have a fitted effect of over 50% in size
HT1080-NT tox: qHTS for induction of synthetic lethality in tumor cells producing 2HG: qHTS for the HT-1080-NT fibrosarcoma cell line | 360,000 tested, 1.6% active | AID 686970, 2013 | HT-1080-NT fibrosarcoma viability, CellTiter-Glo ATP luminescence, 48 h | Potency, µM (titrated, usually from 46.1 µM), for the others: top-dose activity, negative = less viability, hits mostly cytotoxic;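 note: NT is the 2HG producing partner of a matched IDH1 knockdown line; 0% = DMSO-treated cells and -100% = media-only wells without cells; nearly all actives have a fitted effect of over 55% in size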
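Toxicity toward the 2HG-producing NT line was scored as %Activity, normalised to DMSO and no-cell wells, from CellTiter-Glo luminescence after 48 hours' treatment.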
KB-3-1 tox: qHTS assay for MDR1-selective chemotherapeutics: Primary screen using the parental adenocarcinoma cell KB-3-1 | Potency, µM (titrated, usually from 46.1 µM), most hits filed as cytotoxic | 400,000 tested, 1.4% active | KB-3-1 viability, CellTiter-Glo ATP luminescence, 72 h; note: % is set by controls: 0 for no effect and ±100 for the full control effect; nearly all actives have a fitted effect of over 60% in size
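KB-3-1 cells, DMEM (no phenol red) + 10% FBS; compound by pin transfer, 72 h, 37 °C. Readout: CellTiter-Glo luminescence after 10 min. Data normalized, curve-fitted.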
KB-V1 cytotox: qHTS assay for MDR1-selective chemotherapeutics: Primary screen using the drug-selected MDR subline cells KB-V1. KB-V1 MDR cells viability, CellTiter-Glo, 72 h. Potency, µM (highest dose often 46.1 µM), hits mostly cytotoxic. AID 1347076, 2019. 400,000 tested, 3.4% active; note: % is set by controls: 0 for no effect and ±100 for the full control effect; nearly all actives have a fitted effect of over 60% in size
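KB-V1 cells (P-gp-expressing MDR subline of KB-3-1) in phenol-red-free DMEM with 10% FBS were exposed to library compounds over a concentration series for 72 h at 37 degrees C. Viability read by CellTiter-Glo luminescence; concentration-effect curves fitted after normalization.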
HT1080 IDH1KD tx: qHTS for induction of synthetic lethality in tumor cells producing 2HG: qHTS for the HT-1080-IDH1KD cell line; HT-1080 IDH1 knockdown viability, ATP luminescence, 48 h; Potency, µM (top dose mostly 46.1 µM), inactives show top-dose activity, negative = toxicity, usual class: cytotoxic; 360,000 tested, 2% active; AID 686971, 2013;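 note: 0% = DMSO wells and -100% = cell-free medium wells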
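CellTiter-Glo luminescence after 48 h compound exposure at 37 degrees C of IDH1-knockdown HT-1080 cells in 5% FBS RPMI. %Activity scaled between DMSO wells and cell-free media wells, with curves fitted and assigned curve classes.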
SW480 rereplic: A quantitative high throughput screen for small molecules that induce DNA re-replication in SW480 colon adenocarcinoma cells. SW480 DNA re-replication, Hoechst DNA content imaging, 48 h. Potency, µM (series often up to 46.1 µM), without a hit: at the highest dose re-replication activation, most hits filed as activators. 340,000 tested, 1.8% active; note: % of control where 0% means no effect; nearly all actives have a fitted effect of over 55% in size
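SW480 cells exposed to compounds for 48 hr at 37 C, 5% CO2, then Hoechst-stained 40 min. Nuclear DNA content imaged by fluorescence scanning (405 nm excitation, 500-530 nm emission); re-replication scored as increased high-intensity nuclei.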
* = called active by the depositor; i = inactive; u = inconclusive; x = not tested or not shown; [ ] = another dose, or the depositor's remark. In the library only some 8% were active in any assay of this set; here they are far more common. Calls come from the whole dose curve; as a rule, active = well fitted curve in the direction sought with a large enough effect; inconclusive = small, poorly fitted or top-dose-only effect, or another doubt; inactive = no such curve, though single readings can be large; an effect the other way counts as inactive or inconclusive. Potency is the fitted concentration of half-maximal effect.

SMILES	MCF10A rereplic	HT1080-NT tox	KB-3-1 tox	KB-V1 cytotox	HT1080 IDH1KD tx	SW480 rereplic
CCCCc1ccc(C(=O)Nc2ccc3nc(N(CC)CC)cc(C)c3c2)cc1	x	x	i	i	x	x
CN1OC[C@@H]2C(=O)N3CCc4c([nH]c5ccccc45)[C@@H]3C[C@@H]21	x	-3.6%	i	i	-1.2%	x
COc1ccccc1NC(=O)Nc1cc(NC(=O)Nc2ccccc2OC)c(C)nc1C	u	16.4µM*	i	i	16.4µM*	u
COc1ccccc1[C@@H]1C(c2cccc(Cl)c2)=NN(c2ccccc2)[C@H]1C(=O)N1CCOC1=O	u	5.5%	u	i	8.2%	2.59µM*
COc1ccc(OCc2cc(=O)c3ccc4c(c3o2)C=CC(C)(C)O4)cc1OC	15.5%	7.3%	i	i	-2.4%	-50.8%
Cc1cccc(C)c1N1C(=O)c2ccccc2NC(=O)C1C(=O)NCCOc1ccccc1 (stereo unspecified)	x	12.9%	i	i	24.3%	x
Cc1cn(CC(=O)NCCCc2ccccc2)c(=O)[nH]c1=O	6.6%	2.2%	i	i	1.0%	1.1%
CC(C)CNS(=O)(=O)c1ccc(CCC(=O)Nc2cc(Cl)ccc2Oc2ccccc2)cc1	15.9%	-24.9%	u	i	-41.1%	7.31µM*
CCS(=O)(=O)N1CCCC(C(=O)NC2CCCCC2)C1 (stereo unspecified)	0.8%	23.0%	i	i	11.7%	-3.7%
CCSc1nnc(NC(=O)CSc2nc3c(c(=O)n2C)SC(C)C3)s1 (stereo unspecified)	-3.5%	20.1%	i	2.91µM*	1.2%	3.2%
Nc1cc2nsnc2cc1Br	u	-18.2%	i	i	u	18.4µM*
Cc1ccc(-c2cnc(C3CC3)o2)cc1S(=O)(=O)Nc1ccccc1	u	-25.9%	7.31µM*	u	u	-5.4%
CC(C)(C)c1ccc(OCC(=O)Nc2ccncc2)c(Br)c1	14.6µM*	-28.3%	u	u	-25.7%	-2.4%
COc1ccc(C2C(C#N)=C(N)Oc3cc(O)ccc32)cc1 (stereo unspecified)	7.0%	-1.5%	i	i	1.3%	-8.7%[1.84 µM]
O=C(NCc1ccccc1)c1cc2nc(C3CC3)cc(C(F)(F)F)n2n1	9.3%	22.4%	i	23.1µM*	1.3%	-2.3%
O=C1CC(N(CCc2ccccc2)C(=S)Nc2ccccc2)C(=O)N1c1ccccc1 (stereo unspecified)	u	u	i	16.4µM*	u	u
O=[N+]([O-])c1cccc(C2NCC(c3ccccc3Cl)c3c2[nH]c2ccccc32)c1 (stereo unspecified)	u	u	i	16.4µM*	25.9µM*	u
O=C(COC(=O)/C=C/c1ccc(Cl)cc1Cl)NCc1ccco1	0.3%	-3.9%	i	i	0.3%	0.8%
CCN(CC)c1ccc(N=C2C(=O)Nc3ccccc32)cc1	u	u	u	i	20.6µM*	u
COc1ccc([C@H]2CC(=O)C=C(c3cccc(OCc4ccccc4)c3)C2)cc1	-0.9%	-1.9%	i	i	-4.0%	-4.1%[9.22 µM]
